Drawing on PubChem BioAssay (NCI), this text covers growth for 6 compounds.

What all share (experiment): NCI-60 one-dose screen, 48 h (100 = growth as untreated, 0 = no growth, -100 = all killed)
Holding throughout (details): 10 µM unless noted

Experiment [1] deals with DU-145 prostate.
Experiment [2] deals with K-562 leukemia.
The test system of experiment [3] is MALME-3M melanoma.
Experiment [4] relates to MDA-MB-231 breast.
Experiment [5] deals with RXF 393 renal.
The subject of experiment [6] is SF-268 CNS.
For experiment [7], the system named is SF-295 CNS.
In experiment [8] the test system is SF-539 CNS.
For experiment [9], the system named is UACC-257 melanoma.
For experiment [10], the system named is M14 melanoma.
For experiment [11], the system named is HCT-15 colon.
For experiment [12], the system named is HT29 colon.
Experiment [13] concerns SNB-75 CNS.
Experiment [14] relates to SNB-19 CNS.
Experiment [15] has as its system U251 CNS.
Experiment [16] concerns PC-3 prostate.
The subject of experiment [17] is UACC-62 melanoma.
Experiment [18] has as its system LOX IMVI melanoma.
Experiment [19] concerns SK-MEL-28 melanoma.
In experiment [20] the test system is SK-MEL-5 melanoma.

Compounds without any hit were thinned out: in the full panel of roughly 83,000, 20% have a hit.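 Compound tested at a single concentration for 48 hours in 96-well plates; a percent growth value below 10 was scored as active.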 Values without a mark were called inactive. The source made the active and inactive calls.

For the compound `CC(=O)Nc1c(Br)cc2c(c1Br)Cc1cc(Br)ccc1-2`, the growth is 91.9% in experiment [1]; 80.5% in experiment [2]; 99.2% in [3]; 51.1% in [4]; 92% in [5]; 69.9% in experiment [6]. Moreover, the growth in experiment [7] was -18.8% (active); in experiment [8], 86.5%; in [9], 89.1%; in [10], 62.4%; in [11], 91.7%; in experiment [12], 52.8%. Besides, the growth in experiment [13] was 74.3%; in experiment [14] it was 79.4%; in experiment [15], 12.8%; in [16] it was 67.8%; in experiment [17], 72.2%; in [18], 20.7%. For the same compound, the growth in experiment [19] was 98.3%.
For `C=C1C(=O)O[C@H]2[C@H]1CC/C(COC(=O)NCc1cn(C)c3ccccc13)=C\CC[C@@]1(C)O[C@@H]21`, the growth is -42.6% (active) in experiment [1]; -16.5% (active) in experiment [2]; -34.3% (active) in experiment [3]; -8.6% (active) in experiment [4]; -93.7% (active) in [5]; 24.2% in experiment [6]. Moreover, the growth was 63.2% in [7]; -34.6% (active) in experiment [8]; -15% (active) in [9]; -42.1% (active) in experiment [10]; -45.8% (active) in experiment [11]; -62% (active) in experiment [12]. Besides, the growth was 50% in [13]; 54.2% in experiment [14]; 0.165% (active) in experiment [15]; 8.71% (active) in [16]; -41% (active) in experiment [17]; -65% (active) in experiment [18]. For the same compound, the growth in experiment [19] was -14.6% (active).
`CC(C)=CC[C@@H]1CC2(CC=C(C)C)C(=O)C(OC3(C(=O)c4ccccc4)C(=O)C4(CC=C(C)C)C[C@@H](CC=C(C)C)C(C)(C)C(CC=C(C)C)(C4=O)C3=O)(C(=O)c3ccccc3)C(=O)C(CC=C(C)C)(C2=O)C1(C)C` (some centres undefined): the growth in experiment [1] is 2.13% (active); in experiment [2], 4.86% (active); in experiment [3] it was -28.8% (active); in experiment [4], -11.3% (active); in experiment [5], 4.28% (active); in [6], 14.5%. For the same compound, the growth is -13.4% (active) in experiment [7]; -18.5% (active) in [8]; -19.7% (active) in experiment [9]; -2.59% (active) in [10]; 5.15% (active) in experiment [11]; -16.1% (active) in experiment [12]. Moreover, the growth is 37.6% in experiment [13]; 11.6% in [14]; 5.76% (active) in [15]; -17.3% (active) in [16]; -71.3% (active) in [17]; 1.63% (active) in experiment [18].
As to `c1ccc(-c2ccc(-c3ccccc3)[nH]2)cc1`, the growth in experiment [1] is 102%; in experiment [2], 81.1%; in experiment [3] it was 96.4%; in [4] it was 89.5%; in [5], 102%; in [6], 98.6%. In addition, the growth in experiment [7] was 109%; in experiment [8], 93.9%; in experiment [9], 101%; in experiment [10] it was 110%; in [11], 94.8%; in [12], 101%. Further, the growth was 87.9% in [13]; 104% in experiment [14]; 105% in experiment [15]; 99.8% in experiment [16]; 99% in experiment [20]; 87.2% in [17]. The growth in [18] is 103%; in experiment [19], 107%.
Turning to `CCN1CCN(Cc2ccc(NC(=O)Nc3ccc(-n4ccc5c(NC(=O)c6ccccc6)nccc54)cc3)cc2C(F)(F)F)CC1`, the growth in experiment [1] was -58.6% (active); in experiment [2], -39.2% (active); in experiment [3], -48% (active); in experiment [4], -39.3% (active); in experiment [5], -86.8% (active); in [6] it was 41.7%. Moreover, the growth was -18.9% (active) in experiment [7]; -48.4% (active) in [8]; -69.6% (active) in [9]; -65.1% (active) in experiment [10]; -6.13% (active) in [11]; -35.3% (active) in [12]. Moreover, the growth was -88.2% (active) in experiment [13]; -14% (active) in [14]; -75.8% (active) in experiment [15]; -97.6% (active) in experiment [20]; 41.3% in experiment [17]; -84.5% (active) in experiment [18]. The growth in [19] was -96.7% (active).
Take `COC(=O)OC1C(O[C@H]2C[C@H]3[C@@H]4CC=C5C[C@@H](O)CC[C@]5(C)[C@H]4CC[C@]3(C)[C@H]2[C@H](C)C(=O)CCC(C)C)OCC(O)C1OC1OCC(O)C(O)C1OC(=O)c1ccc(OC)cc1` (some centres undefined): the growth in experiment [1] is 34.8%; in experiment [2] it was -25.2% (active); in experiment [3], -6.07% (active); in [4], 22.7%; in [5], -71.9% (active); in [6], -6.22% (active). Besides, the growth in experiment [7] was -66.4% (active); in experiment [8], -58.1% (active); in [9], -55.3% (active); in experiment [10], -58.5% (active); in experiment [11], -40.9% (active); in experiment [12], 4.87% (active). Further, the growth in experiment [13] is 0.635% (active); in experiment [14], 8.46% (active); in [15], -18.5% (active); in experiment [16], -18.8% (active); in experiment [17], -29% (active); in [18], -38.7% (active). In addition, the growth in experiment [19] is -55.3% (active).
